Measured values reported in PubChem BioAssay (EPA / NIEHS).
Calls of active or inactive are those of the source. Rule for the calls: active = hit-call score of the fitted dose curve at least 0.9, where 1 is the maximum; inactive = score below 0.9.

Experiments:
[1] = target: Paired box protein Pax-6 (Homo sapiens) (UniProt P26367); assay: ATG_Pax6_CIS: Attagene CIS-FACTORIAL HepG2 Assay for human Paired Box 6 (PAX6) (AID 2282956); conditions: HepG2 CIS-FACTORIAL PAX6 reporter transcription, RNA readout; actives raise or lower the signal
Paired box protein Pax-6 (Homo sapiens), sequence (P26367 whole entry, looked up): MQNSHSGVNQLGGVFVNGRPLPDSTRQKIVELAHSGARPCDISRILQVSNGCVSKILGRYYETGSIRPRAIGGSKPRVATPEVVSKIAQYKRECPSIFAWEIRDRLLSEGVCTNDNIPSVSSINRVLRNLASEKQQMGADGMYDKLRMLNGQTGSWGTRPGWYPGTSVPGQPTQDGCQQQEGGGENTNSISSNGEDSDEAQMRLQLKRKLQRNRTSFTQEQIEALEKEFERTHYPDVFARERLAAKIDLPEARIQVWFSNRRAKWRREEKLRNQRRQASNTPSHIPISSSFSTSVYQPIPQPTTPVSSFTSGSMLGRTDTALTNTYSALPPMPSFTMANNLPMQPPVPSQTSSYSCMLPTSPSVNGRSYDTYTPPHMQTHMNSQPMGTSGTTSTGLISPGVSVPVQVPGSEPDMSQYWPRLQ
In short: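 After twenty-four hours of chemical exposure, transfected HepG2 cells are harvested for RNA. Cis-promoter reporter transcripts are amplified, fluorescently labelled and sized by capillary electrophoresis, with gain and loss of signal scored against DMSO.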

[2] = ATG_PXRE_CIS: Attagene CIS-FACTORIAL HepG2 Assay for human Pregnane X Receptor Element (PXRE) (AID 2282957); conditions: HepG2 Attagene CIS-FACTORIAL PXRE reporter, mRNA; actives raise or lower the signal
In short: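 Cells: HepG2, transiently transfected reporter units under cis promoter control. Exposure: 24 h. Detection: reporter mRNA via RT-PCR/CE fluorescence; bidirectional fitting, DMSO-referenced.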

[3] = ATG_RORE_CIS: Attagene CIS-FACTORIAL HepG2 Assay for human RAR-related Orphan Receptor Element (RORE) (AID 2282959); conditions: HepG2 Attagene cis-factorial RORE reporter, mRNA; actives raise or lower the signal
In short: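 RORE reporter transcripts reflecting endogenous factor activity were read after 24 h compound exposure of transfected HepG2 cells, using reverse transcription, PCR, fluorescent labelling and capillary electrophoresis sizing. Gain or loss fitted against DMSO.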

[4] = ATG_Sox_CIS: Attagene CIS-FACTORIAL HepG2 Assay for human SRY-box transcription factor (SOX) (AID 2282960); conditions: HepG2 Attagene cis-factorial SOX reporter, mRNA; actives raise or lower the signal
In short: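 Reporter transcripts, measured by RT-PCR and capillary electrophoresis of labelled fragments, report endogenous SOX transcription factor activity. Transiently transfected human HepG2 cells receive chemical for 24 h; changes in either direction are fitted relative to DMSO.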

[5] = target: Transcription factor Sp1 (Homo sapiens) (UniProt P08047); assay: ATG_Sp1_CIS: Attagene CIS-FACTORIAL HepG2 Assay for human Specificity Protein 1 (Sp1) (AID 2282961); conditions: HepG2 Sp1 cis-reporter transcription, actives raise or lower the signal
Transcription factor Sp1 (Homo sapiens), sequence (P08047 whole entry, looked up): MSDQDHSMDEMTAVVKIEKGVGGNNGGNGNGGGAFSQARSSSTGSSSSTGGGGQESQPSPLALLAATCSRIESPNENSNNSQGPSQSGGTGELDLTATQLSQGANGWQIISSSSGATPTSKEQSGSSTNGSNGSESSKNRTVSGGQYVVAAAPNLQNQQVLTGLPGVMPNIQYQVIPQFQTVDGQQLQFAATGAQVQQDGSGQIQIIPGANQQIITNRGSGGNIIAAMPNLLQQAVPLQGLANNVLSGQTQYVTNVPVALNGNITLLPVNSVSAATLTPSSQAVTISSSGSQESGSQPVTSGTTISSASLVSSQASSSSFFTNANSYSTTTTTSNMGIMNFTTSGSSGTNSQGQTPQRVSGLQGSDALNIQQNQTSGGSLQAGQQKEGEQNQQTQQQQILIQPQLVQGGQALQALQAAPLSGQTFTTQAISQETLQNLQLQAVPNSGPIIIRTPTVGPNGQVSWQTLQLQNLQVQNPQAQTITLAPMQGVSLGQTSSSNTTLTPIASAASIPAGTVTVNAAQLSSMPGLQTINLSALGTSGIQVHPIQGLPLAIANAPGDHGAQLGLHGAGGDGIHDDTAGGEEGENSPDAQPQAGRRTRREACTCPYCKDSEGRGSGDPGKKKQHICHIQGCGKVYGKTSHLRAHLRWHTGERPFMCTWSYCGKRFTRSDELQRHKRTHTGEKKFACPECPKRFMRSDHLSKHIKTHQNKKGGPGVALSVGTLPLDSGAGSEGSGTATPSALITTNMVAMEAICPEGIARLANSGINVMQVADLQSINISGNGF
In short: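 Read-out is reporter transcript level, measured by RT-PCR and fluorescent capillary electrophoresis after 24 h chemical treatment. System: transiently transfected HepG2 cells reporting endogenous transcription factor activity; gain or loss fitted against DMSO baseline.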

[6] = ATG_SREBP_CIS: Attagene CIS-FACTORIAL HepG2 Assay for human Sterol Regulatory Element Binding (SREBP) (AID 2282962); conditions: HepG2 Attagene cis-factorial SREBP reporter, mRNA; actives raise or lower the signal
In short: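 Twenty-four hours after chemical dosing of transfected HepG2 cultures, reporter RNA was converted to cDNA, amplified, end-labelled with 6-FAM and resolved by capillary electrophoresis. Responses were fitted relative to DMSO.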

[7] = target: Signal transducer and activator of transcription 3 (Homo sapiens) (UniProt P40763); assay: ATG_STAT3_CIS: Attagene CIS-FACTORIAL HepG2 Assay for human Signal Transducer and Activator of Transcription 3 (STAT3) (AID 2282963); conditions: HepG2, Attagene cis-factorial STAT3 reporter transcription; actives raise or lower the signal
Signal transducer and activator of transcription 3 (Homo sapiens), sequence (P40763 whole entry, looked up): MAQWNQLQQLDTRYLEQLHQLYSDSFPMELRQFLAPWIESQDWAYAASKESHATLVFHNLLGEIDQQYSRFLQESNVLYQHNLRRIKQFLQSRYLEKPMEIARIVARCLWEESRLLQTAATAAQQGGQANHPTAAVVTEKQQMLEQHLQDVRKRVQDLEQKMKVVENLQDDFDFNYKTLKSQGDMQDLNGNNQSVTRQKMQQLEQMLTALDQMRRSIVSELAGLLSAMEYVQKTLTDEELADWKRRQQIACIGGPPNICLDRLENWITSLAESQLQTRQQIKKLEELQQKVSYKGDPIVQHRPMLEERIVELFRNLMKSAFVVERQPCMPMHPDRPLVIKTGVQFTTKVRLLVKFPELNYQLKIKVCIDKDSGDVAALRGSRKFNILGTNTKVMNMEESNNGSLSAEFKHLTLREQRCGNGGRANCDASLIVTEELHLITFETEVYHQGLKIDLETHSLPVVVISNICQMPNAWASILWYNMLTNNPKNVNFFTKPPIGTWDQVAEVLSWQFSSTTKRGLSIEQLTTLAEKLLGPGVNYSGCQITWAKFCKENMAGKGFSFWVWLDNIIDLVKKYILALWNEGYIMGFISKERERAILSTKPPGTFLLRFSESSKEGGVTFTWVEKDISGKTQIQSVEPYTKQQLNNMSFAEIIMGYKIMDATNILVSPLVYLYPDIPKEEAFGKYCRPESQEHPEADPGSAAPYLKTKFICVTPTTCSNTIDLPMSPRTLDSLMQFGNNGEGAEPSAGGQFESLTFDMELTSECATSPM
In short: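 HepG2 cells transiently transfected with cis-element-driven multiple reporter transcription units; after 24 h chemical exposure, reporter mRNA measured by RT-PCR, 6-FAM primer-extension labelling, HpaI digestion and capillary electrophoresis. Bidirectional fitting versus DMSO baseline.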

[8] = ATG_TA_CIS: Attagene CIS-FACTORIAL HepG2 Assay for human TA Basal Promoter (AID 2282964); conditions: HepG2 Attagene CIS-factorial TA basal promoter reporter; actives raise or lower the signal
In short: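 HepG2 cells transiently transfected with multiple reporter units under cis promoter elements, reporting endogenous transcription factor activity; this endpoint tracks the TA basal promoter as background control. Reporter mRNA after 24 h dosing measured by RT-PCR/capillary electrophoresis; bidirectional fits versus DMSO.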

[9] = ATG_TCF_b_cat_CIS: Attagene CIS-FACTORIAL HepG2 Assay for human T-Cell-Factor with beta-catenin (TCF/b-cat) (AID 2282965); conditions: HepG2 TCF/beta-catenin cis-reporter transcription, actives raise or lower the signal
In short: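 Using capillary electrophoresis as the read-out, labelled reporter cDNA fragments from transiently transfected HepG2 were sized and quantified. Exposure lasted 24 hours; activity in either direction was referenced to DMSO.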

Measured: AC50

CC(C)C[C@H]1C(=O)N2CCC[C@H]2[C@]2(O)O[C@](NC(=O)[C@@H]3C=C4c5cccc6[nH]c(Br)c(c56)C[C@H]4N(C)C3)(C(C)C)C(=O)N12
active: [1] 4.02 µM | [2] 0.302 µM | [3] 1.9 µM | [5] 2.91 µM | [8] 3.09 µM | [9] 4.37 µM
inactive: [4] | [6] | [7]

CC1CCC2CC1C2(C)C (stereo not drawn)
inactive: all assays above

Cc1c(N(C)C)c(=O)n(-c2ccccc2)n1C
active: [2] 153 µM
inactive: all other assays above

CCCCCC(=O)OCCc1ccccc1
inactive: all assays above

OCCOCCOCCOCCO
active: [2] 29.4 µM
inactive: all other assays above

Clc1cccc(Cl)n1
inactive: all assays above

CC1(C)[C@@H]2CC[C@@]1(C)[C@H](O)C2
inactive: all assays above

CC(C)[C@H]1CC[C@@H](C)CC1=O
active: [2] 61.9 µM
inactive: all other assays above

O=C(O)CCCCCCCC(=O)O
inactive: all assays above

CC(=O)Nc1ccc(CC(=O)O)cc1
inactive: all assays above

O=C1O[C@@H]2[C@@H](O)[C@H](O)O[C@@H]2[C@H]1O
inactive: all assays above

CC(C)(C)c1n[nH]c(=S)n(N)c1=O
active: [2] 44.2 µM
inactive: all other assays above

ClCCCl
inactive: all assays above

CC1(C)OC[C@@H]2O[C@@]3(C(=O)O)OC(C)(C)O[C@H]3[C@@H]2O1
inactive: all assays above

CSc1nnc(C(C)(C)C)c(=O)[nH]1
inactive: all assays above

Cc1cc(C2(c3cc(C)c(O)cc3C)OS(=O)(=O)c3ccccc32)c(C)cc1O
active: [2] 24.2 µM
inactive: all other assays above

CC1(C)[C@H](C(=O)OCc2cccc(Oc3ccccc3)c2)[C@@H]1C=C(Cl)Cl
active: [2] 4.97 µM
inactive: all other assays above

Nc1cc(Cl)c(O)c(Cl)c1
active: [1] 136 µM | [2] 24.8 µM | [3] 60.2 µM | [6] 130 µM | [9] 64.2 µM
inactive: [4] | [5] | [7] | [8]

C=CC[N+](C)(C)CC=C
inactive: all assays above

COc1ccc(OC)c(OC)c1
inactive: all assays above

CCCCCCCCC=O
not listed: [5]
inactive: all other assays above

CNCCO
inactive: all assays above

CN(C)c1ccc(O)c2c1C[C@H]1C[C@H]3[C@H](N(C)C)C(=O)C(C(N)=O)=C(O)[C@@]3(O)C(=O)C1=C2O
inactive: all assays above

O=C1NC(=O)c2ccccc21
active: [2] 38.5 µM
inactive: all other assays above

CC(C)(N)CO
inactive: all assays above

OC1OC[C@@H](O)[C@H](O)[C@H]1O (stereo partly drawn)
inactive: all assays above

CC(CN1c2ccccc2Sc2ccccc21)N(C)C (stereo not drawn)
active: [1] 44 µM | [2] 5.52 µM | [9] 33.4 µM
inactive: all other assays above

COC(C)CCO (stereo not drawn)
active: [2] 26.6 µM | [9] 187 µM
inactive: all other assays above

COc1cc(C=O)ccc1OC(=O)C(C)C
inactive: all assays above

CC(C)c1ccc(C(C)C)cc1
active: [6] 152 µM
inactive: all other assays above

c1ccc2c(c1)c1cccc3ccc4cccc2c4c31
inactive: all assays above

CCO[Si](CCCS)(OCC)OCC
inactive: all assays above

CC(C)(C#N)c1cc(Cn2cncn2)cc(C(C)(C)C#N)c1
active: [2] 14.8 µM
not listed: [3]
inactive: all other assays above

O=C(O)CCCCCCCCCCC(=O)O
not listed: [3]
inactive: all other assays above

CC(CCO)CCc1ccccc1 (stereo not drawn)
active: [2] 41.1 µM
not listed: [3]
inactive: all other assays above

O=S(=O)(O)c1cccc2c(S(=O)(=O)O)cccc12
not listed: [3]
inactive: all other assays above

Nc1cc([N+](=O)[O-])ccc1Cl
not listed: [4]
inactive: all other assays above

OC[C@H]1O[C@H](O[C@]2(CCl)O[C@H](CCl)[C@@H](O)[C@@H]2O)[C@H](O)[C@@H](O)[C@H]1Cl
not listed: [4]
inactive: all other assays above

O=C(O)c1ccc([N+](=O)[O-])cc1
not listed: [5]
inactive: all other assays above

Nc1ccc(S(N)(=O)=O)cc1
not listed: [3]
inactive: all other assays above

O=CCCc1ccccc1
active: [2] 23.6 µM
not listed: [3]
inactive: all other assays above

COC(=O)c1ccc(C)cc1
active: [2] 11.1 µM
not listed: [3]
inactive: all other assays above

CCCCCCCCCCCCCCCC(=O)O
active: [2] 25.3 µM
not listed: [3]
inactive: all other assays above

CCCc1ccccc1O
active: [2] 56 µM
not listed: [5]
inactive: all other assays above

CCC(=O)/C=C/C1C(C)=CCCC1(C)C (stereo not drawn)
active: [2] 4.76 µM
not listed: [4]
inactive: all other assays above

CC(C)C(C)(C)C(C)(C)C(C)(C)S
active: [2] 4.43 µM
not listed: [3]
inactive: all other assays above

O=S(=O)(O)c1ccc(O)c2ncccc12
not listed: [3]
inactive: all other assays above

OCCN1CCNCC1
not listed: [3]
inactive: all other assays above

OCc1cccnc1
not listed: [5]
inactive: all other assays above

CC(C)CCCCCCCOC(=O)c1ccc(C(=O)OCCCCCCCC(C)C)c(C(=O)OCCCCCCCC(C)C)c1
active: [2] 42.7 µM
not listed: [5]
inactive: all other assays above

C=O
active: [2] 27.7 µM
not listed: [3]
inactive: all other assays above

COc1ccnc(CS(=O)c2nc3cc(OC(F)F)ccc3[nH]2)c1OC (stereo not drawn)
active: [2] 8.07 µM
not listed: [3]
inactive: all other assays above

Cc1ncc([N+](=O)[O-])n1C
active: [2] 53.2 µM
not listed: [3]
inactive: all other assays above

O=C(COc1ccc(Cl)cc1)N1CCN(Cc2ccc3c(c2)OCO3)CC1
active: [1] 57.7 µM | [2] 4.76 µM | [6] 27.1 µM
not listed: [5]
inactive: all other assays above
